This assay can be described thus: chemical genetic growth profiling, strain panel (AID 1159580).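 Further: tested at 20 µM; growth read once vehicle control cultures reached saturation at 30 °C; 1 = growth at the plate median or of vehicle wells.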 As to conditions: S. cerevisiae deletion strains, growth OD.
Setting [1] is: locus YJR075W, strain HOC1, stronger effect = lower value.
Setting [2] is: locus YMR263W, strain SAP30, stronger effect = lower value.
The mark [3] stands for this setting: locus YNL153C, strain GIM3, stronger effect = lower value.
The mark [4] stands for this setting: locus YPL055C, strain LGE1, stronger effect = lower value.

The whole screen tested about 5,500 compounds, of which about 2,000 (36%) were called active. Not shown: some 18% with an inconclusive outcome. Some of the results follow. Values without a mark were called inactive. No stated cut-off is given here; in the data, active means normalized growth mostly below about 0.91 (no sharp cut-off); inconclusive means no clear call, values can overlap the other calls; inactive means mostly above about 0.92.

For `O=C1c2ccccc2-c2n[nH]c3cccc1c23`, the normalized growth reads like this: (locus YAL040C, strain CLN3, stronger effect = lower value) 0.674 (active); (locus YDR363W, strain ESC2, stronger effect = lower value) 0.906; (locus YER002W, strain NOP16, stronger effect = lower value) 0.982; under setting [1], 0.827 (active); under setting [2], 0.981; under setting [3], 0.345 (active). The normalized growth (locus YNL175C, strain NOP13, stronger effect = lower value) is 0.621 (active); the normalized growth (locus YNL197C, strain WHI3, stronger effect = lower value) is 0.826 (active); the normalized growth (locus YNL224C, strain SQS1, stronger effect = lower value) was 0.654 (active); the normalized growth (locus YOR083W, strain WHI5 (second series), stronger effect = lower value) was 0.504 (active); the normalized growth under setting [4] was 0.727 (active).

Take `N/C(=N/OC(=O)c1ccccc1)c1ccc(-c2csnn2)cc1`: the normalized growth (locus YAL013W, strain DEP1, stronger effect = lower value) is 0.998; the normalized growth (locus YBR229C, strain ROT2, stronger effect = lower value) is 0.988; the normalized growth (locus YDL101C, strain DUN1, stronger effect = lower value) is 0.984; the normalized growth (locus YDL134C, strain PPH21, stronger effect = lower value) is 1.01; the normalized growth (locus YDR150W, strain NUM1, stronger effect = lower value) is 0.965; the normalized growth (locus YEL061C, strain CIN8, stronger effect = lower value) is 0.991. In addition, the normalized growth (locus YGR078C, strain PAC10, stronger effect = lower value) is 1; the normalized growth (locus YHR030C, strain SLT2, stronger effect = lower value) is 1.08; the normalized growth (locus YHR087W, strain rtc3, stronger effect = lower value) is 0.993; the normalized growth (locus YJL187C, strain SWE1, stronger effect = lower value) is 1.02; the normalized growth (locus YJR043C, strain POL32, stronger effect = lower value) is 1.01; the normalized growth under setting [1] is 1.02. Besides, the normalized growth (locus YLR039C, strain RIC1, stronger effect = lower value) was 1.03; the normalized growth (locus YLR058C, strain SHM2 (second series), stronger effect = lower value) is 1; the normalized growth (locus YLR085C, strain ARP6, stronger effect = lower value) was 1.01; the normalized growth (locus YLR262C, strain YPT6, stronger effect = lower value) is 1.01; the normalized growth (locus YML094W, strain GIM5, stronger effect = lower value) was 0.993; the normalized growth (locus YMR219W, strain ESC1, stronger effect = lower value) is 1. In addition, the normalized growth is 1.03 under setting [2]; 1 under setting [3]; 1.01 (locus YNL298W, strain CLA4 (second series), stronger effect = lower value); 1.01 (locus YNL322C, strain KRE1, stronger effect = lower value); 1 (locus YNR030W, strain Alg12, stronger effect = lower value); 1.07 (locus YOL006C, strain TOP1, stronger effect = lower value). The normalized growth reads like this: under setting [4], 0.905; (locus YPL241C, strain CIN2, stronger effect = lower value) 1; (locus YPR135W, strain CTF4, stronger effect = lower value) 1.04.

The values above are taken from PubChem BioAssay AID1159580 (chemical genetic matrix, 2015).
